According to PubChem BioAssay (NCI):
Values joined by “and” are separate entries in the source; they are usually repeats but may differ in a detail not shown here. Equal values may be shown once. The panel holds about 83,000 compounds, 20% with a hit somewhere; the sample as a whole holds those more often.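 Step 1: grow cells in 96-well plates. Step 2: add test compound at a single concentration. Step 3: incubate 48 h. Step 4: record percent growth.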 Active and inactive are the calls of the source. How the source made its calls: active means growth percent below 10; inactive means the rest.

Key:
Assay in all cases: NCI-60 one-dose screen, 48 h (100 = growth as untreated, 0 = no growth, -100 = all killed)
OVCAR-8 ovarian = details: 10 µM
OVCAR-5 ovarian = details: 10 µM unless noted
OVCAR-4 ovarian = details: 10 µM unless noted
SK-OV-3 ovarian = details: 10 µM unless noted
IGROV1 ovarian = details: 10 µM unless noted
OVCAR-3 ovarian = details: 10 µM unless noted
HS 578T breast = details: 10 µM unless noted
T-47D breast = details: 10 µM unless noted
MDA-MB-435 melanoma = details: 10 µM unless noted
BT-549 breast = details: 10 µM unless noted

Structure (SMILES)	growth (OVCAR-8 ovarian)	growth (OVCAR-5 ovarian)	growth (OVCAR-4 ovarian)	growth (SK-OV-3 ovarian)	growth (IGROV1 ovarian)	growth (OVCAR-3 ovarian)	growth (HS 578T breast)	growth (T-47D breast)	growth (MDA-MB-435 melanoma)	growth (BT-549 breast)
CCCCCCCCCCCC1CCCC(C)N1 (stereo not given)	67.3% (inactive)	88.8% (inactive)	85.5% (inactive)	121% (inactive)	-40.3% (active)	90.9% (inactive)	64.5% (inactive)	102% (inactive)	71.8% (inactive)	
CN1CCN(c2ccc([N+](=O)[O-])c3no[n+]([O-])c23)CC1	-92.7% (active)	-15.2% (active)	-91.8% (active)	-97.9% (active)	-71.5% (active)	-88.8% (active)	-12% (active)	-56.5% (active)	-82.2% (active)	-64.6% (active)
CC1=C2C(=O)[C@H]3[C@@H](CC=C4C[C@@H](O)CC[C@@]43C)[C@@H]2CC[C@]12O[C@@H]1C[C@H](C)CN[C@H]1[C@H]2C	89.3% (inactive)	94% (inactive)	96.3% (inactive)	101% (inactive)	26.1% (inactive)	140% (inactive)	118% (inactive)	107% (inactive)	98.2% (inactive)	
COc1ccccc1/C=C(/C)[N+](=O)[O-]	85.6% (inactive) and 103% (inactive)	104% (inactive) and 91.1% (inactive)	105% (inactive) and 102% (inactive)	115% (inactive) and 81.6% (inactive)	71.5% (inactive) and 95.9% (inactive)	78.2% (inactive) and 101% (inactive)	97.2% (inactive) and 118% (inactive)	35.7% (inactive) and 86.6% (inactive)	79.2% (inactive) and 105% (inactive)	83.6% (inactive) and 101% (inactive)
CC[C@](O)(C(=O)O)c1cc2n(c(=O)c1CO)Cc1cc3ccccc3nc1-2		9.24% (active)	-19.4% (active)	12.4% (inactive)	-48.1% (active)	-42.3% (active)	29.4% (inactive)	-6.44% (active)	-81% (active)	-34.5% (active)
Cc1c(N)nc([C@H](CC(N)=O)NC[C@H](N)C(N)=O)nc1C(=O)N[C@H](C(=O)N[C@H](C)[C@@H](O)[C@H](C)C(=O)N[C@H](C(=O)NCCc1nc(-c2nc(C(=O)NCCC[S+](C)C)cs2)cs1)[C@@H](C)O)C(OC1OC(CO)C(O)C(O)C1OC1OC(CO)C(O)C(OC(N)=O)C1O)c1cnc[nH]1 (stereo not given in full)		59.5% [2.5 µM] (inactive)	104% [2.5 µM] (inactive)	98% [2.5 µM] (inactive)	42.3% [2.5 µM] (inactive)	83.5% [2.5 µM] (inactive)	-2.02% [2.5 µM] (active)	92.2% [2.5 µM] (inactive)	85.1% [2.5 µM] (inactive)	54% [2.5 µM] (inactive)
CO[C@H](/C(C)=C/C=C/C(C)=C/c1coc(C)n1)[C@H](C)[C@H]1C[C@@H](O)[C@@]2(C)O[C@H]2/C=C/[C@@H](C)[C@@H]2C[C@@H](CC(=O)O2)C[C@H]2O[C@@H]2C(=O)O1		34.2% (inactive)	-6.77% (active)	32.3% (inactive)	-35.5% (active)	-36.3% (active)	-2.81% (active)	64% (inactive)	-59.2% (active)	8.66% (active)
CC[C@@]1(O)C[C@H](OC2CC(N(C)C)C(OC3CC(O)C(OC4CCC(=O)C(C)O4)C(C)O3)C(C)O2)c2c(cc3c(c2O)C(=O)c2c(O)ccc(O)c2C3=O)[C@H]1C(=O)OC (stereo not given in full)		1.64% (active)	-36.5% (active)	33.1% (inactive)	-49.2% (active)	0.51% (active)	9.34% (active)	18% (inactive)	-2.5% (active)	-4.5% (active)
Cc1ccc(C(=O)OC(C(=O)O)C(OC(=O)c2ccc(C)cc2)C(=O)O)cc1 (stereo not given) (tested in a mixture with another compound)	61.4% (inactive)	67% (inactive)	58.9% (inactive)	69.7% (inactive)	63% (inactive)	44.5% (inactive)	40% (inactive)		51.3% (inactive)	17.5% (inactive)
C[C@]12CC[C@H](O)CC1=CC[C@@H]1[C@@H]2CC[C@]2(C)C(=O)CC[C@@H]12		92.3% (inactive)	95.3% (inactive)	116% (inactive)	80.5% (inactive)	90.6% (inactive)	130% (inactive)	96.4% (inactive)	90.3% (inactive)	98.3% (inactive)
Oc1cccc2cccnc12	81.9% (inactive) and 101% (inactive) and 105% (inactive)	89.4% (inactive)	60.6% (inactive) and 120% (inactive) and 114% (inactive)	107% (inactive) and 97.8% (inactive) and 99.9% (inactive)	120% (inactive) and 118% (inactive) and 104% (inactive)	-6.09% (active) and 105% (inactive) and 104% (inactive)	116% (inactive) and 101% (inactive)	29% (inactive) and 95.8% (inactive) and 97.9% (inactive)	101% (inactive) and 110% (inactive) and 119% (inactive)	106% (inactive) and 113% (inactive) and 101% (inactive)
C[C@H]1CCC/C=C/[C@@H]2C[C@H](O)C[C@H]2[C@H](O)/C=C/C(=O)O1		32.1% (inactive)	-30.5% (active)	35.9% (inactive)	-54.8% (active)	-37.4% (active)	57.9% (inactive)	-26.1% (active)	0.489% (active)	2.5% (active)
CCC(=O)OC1CCn2c1nc1c2C(=O)C(C)=C(N2CC2)C1=O (stereo not given)	3.32% (active)	13.5% (inactive)	13.2% (inactive)	-53.8% (active)	-6.18% (active)	-18.5% (active)	-5.47% (active)	70.2% (inactive)	-83.6% (active)	-79.1% (active)
CC(=O)O[C@H]1C[C@@H]2OC3C=C(C)CCC3(C)[C@@]1(C)[C@@]21CO1 (stereo not given in full)	-9.39% (active) and -19.9% (active)	6.22% (active) and 5.12% (active)	-5.17% (active) and -15.1% (active)	5.54% (active) and -8.41% (active)	-12.6% (active) and -11.8% (active)	-17.6% (active) and -41.3% (active)	-6.29% (active)	-4.55% (active) and -14.4% (active)	-21.1% (active) and -27.5% (active)	-28.8% (active) and -11.6% (active)
CC[C@@]1(O)C[C@H](OC2CC(N(C)C)C(O)C(C)O2)c2c(O)c3c(c(O)c2[C@H]1OC1CC(N(C)C)C(O)C(C)O1)C(=O)c1cccc(O)c1C3=O (stereo not given in full)		-21% (active)	-57.2% (active)	24.2% (inactive)	-71% (active)	1.09% (active)	-38.5% (active)	1.62% (active)	-86% (active)	-61.3% (active)
